Hits are enriched below; roughly 3.5% of the tested compounds scored in any of these assays.
MITF inh = MITF inhibitors, primary screen, biochemical, AlphaScreen, human; Microphthalmia-associated transcription factor (Homo sapiens), O75030; AlphaScreen MITF homodimerization, bead proximity signal; inhibition, % at 2.6 µM; 650,000 tested, 0.91% active; AID 1259374, 2018; in the data active = inhibition above about 50%;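 also: 0% = vehicle wells with protein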
GPR151 ag = activators of human GPR151, primary screen, cell-based, PathHunter beta-arrestin, luminescence; activation, % at 11.2 µM; G-protein coupled receptor 151 (Homo sapiens), Q8TDV0; 650,000 tested, 1% active; PathHunter beta-arrestin GPR151 cells; in the data active = activation above about 4.9%;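 also: 0% = median of compound wells and 100% = cells with positive control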
Target sequence (Q8TDV0 whole entry, looked up): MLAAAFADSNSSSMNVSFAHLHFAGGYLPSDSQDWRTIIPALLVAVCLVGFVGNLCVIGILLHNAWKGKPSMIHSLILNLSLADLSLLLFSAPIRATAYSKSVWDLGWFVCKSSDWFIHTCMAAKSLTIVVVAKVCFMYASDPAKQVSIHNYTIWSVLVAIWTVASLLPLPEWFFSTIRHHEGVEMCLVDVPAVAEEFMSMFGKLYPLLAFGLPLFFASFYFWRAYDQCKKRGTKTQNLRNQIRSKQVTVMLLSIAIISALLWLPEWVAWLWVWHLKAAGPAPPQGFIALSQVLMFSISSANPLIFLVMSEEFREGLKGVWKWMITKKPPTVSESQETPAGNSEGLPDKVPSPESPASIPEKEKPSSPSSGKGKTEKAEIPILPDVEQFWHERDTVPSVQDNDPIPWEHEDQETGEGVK
TEAD-YAP block = TEAD-YAP interaction inhibition, primary screen, TEAD-YAP interaction inhibitor project, luminescence, HEK-TIYL cells. inhibition, % at 9.12 µM. 640,000 tested, 1.4% active. TEAD-Gal4/YAP UAS-luciferase luminescence; in the data active = inhibition above about 32%;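 also: 0% = median of test compound wells and 100% = reference inhibitor wells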
FBW7 act = FBW7 E3 ligase activators, primary screen, biochemical, AlphaScreen, human; F-box/WD repeat-containing protein 7 (Homo sapiens), Q969H0; AlphaScreen FBW7–phospho-cyclin E peptide binding, activator screen; normalized activity (activation), % at 26.1 µM; 650,000 tested, 0.13% active; AID 1259310, 2017; in the data active = normalized activity above about 1.9%;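 also: purified mutant Fbw7 with reduced substrate affinity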
Active calls of the source: *; . = not tested or not shown; ! = not active in a repeat.

SMILES	MITF inh	GPR151 ag	TEAD-YAP block	FBW7 act
N=C1C(c2nc3ccccc3s2)=C(O)C(c2ccccc2)N1CCCO (stereo unspecified)	12	-2	-19	0
COc1cc2nc(-c3ccc(N(C)C)cc3)n(C)c2cc1OC	3	0	-71	0
CN1CCN(c2ccc(-c3cncc(/C=C/c4ccccc4)n3)cn2)CC1	-19	0	41*	0
CCOc1ccc2c(c1)C(C)=CC(C)(C)N2S(=O)(=O)c1ccc(Br)cc1	5	1	61*	0
CCNC(=O)C1Cc2ccccc2CN1S(=O)(=O)c1cccs1 (stereo unspecified)	5	0	-4	0
COc1ccc(-c2nc(C3CCCN3C(=O)[C@@H]3CCCC[C@@H]3C(=O)O)n3ccccc23)cc1 (stereo partly specified)	-1	0	0	-1
Cc1nc(C)c(C(=O)N2CCN(Cc3csc(-c4ccccc4)n3)CC2)s1	1	1	40*	0
N#Cc1ccc(OCC(=O)NN=C2CCCC2)cc1	15	1	0	0
CCCOC(=O)C1=C(C)NC2=C(C(=O)CC(c3ccc(OC)c(OC)c3)C2)C1c1ccccc1F (stereo unspecified)	-11	3	41*	0
C=CCn1c(SCC(=O)Nc2cccc(C)c2)nnc1-c1ccccc1O	6	1	13	0
Cc1ccc2[nH]c3nc(N/N=C/c4ccc(O)c(O)c4)nnc3c2c1	87*	-1	-4	-1
CC(=O)Nc1cc(-c2nc3ncccc3o2)ccc1C	15	0	-7	1
Fc1ccccc1-c1cnn2c(NCCc3cccnc3)ccnc12	-5	-2	91*	0
C=CCNCCCOc1ccc(C(C)C)c(C)c1	37	-3	42*	0
O=C(NC(=S)NCCNc1ccc([N+](=O)[O-])cc1)c1cccc(Cl)c1	10	-1	-5	0
COc1ccc(CN2CCc3nnc(CNC(=O)CCc4cccnc4)n3CC2)c(C)c1C	-9	1	2	0
CN1CCc2c1nc1ccccc1c2NC(=O)C12CC3CC(CC(C3)C1)C2	12	1	2	0
OCCNc1nc(Nc2ccc3ncccc3c2)nc2c1ncn2-c1ccsc1	10	1	35*	0
O=C(N1CCN(c2ccccc2F)CC1)N1c2ccccc2Sc2ccccc21	11	2	64*	0
Cc1ccc2c(c1)NC(=O)c1cc(NC(=O)c3ccccc3Br)ccc1O2	12	1	44*	0
CC(C)CCNC(=O)CN(C(=O)c1snc(C(N)=O)c1N)c1ccc(F)cc1	5	0	-7	0
O=C(/C=C/c1ccc2c(c1)OCCCO2)c1cc([N+](=O)[O-])ccc1O	15	-4	79*	0
Clc1ccc(-n2ncc3c(Nc4ccc(Br)cc4)ncnc32)cc1	-2	1	42*	0
CC(C)Nc1c2ccccc2nc2ccccc12	-5	1	73*	0
CC1=C(C(=O)OC(C)C)C(c2ccncc2)C2=C(CC(c3ccccc3)CC2=O)N1 (stereo unspecified)	8	0	9	2.1*!
SMILES	MITF inh	GPR151 ag	TEAD-YAP block	FBW7 act
Cc1cc(/C=C2\C(=O)NC(=O)N(c3ccc(F)cc3)C2=O)c(C)n1C1CC1	3	-1	-3	0
COC(=O)c1cc(C)nc2c1C(=O)C(=O)C=C2N1CCOCC1	9	1	41*	0
O=C(NNC(=O)c1cc2ccccc2cc1O)Nc1cccc([N+](=O)[O-])c1	-5	-2	-7	0
CCOc1cc(-c2nc3sc4c(c3c(=O)[nH]2)CCCC4)ccc1OCCOc1cccc(C)c1	-1	0	1	0
O=C(Cn1c2ccccc2n2nc(-c3cccs3)nc12)c1ccccc1	-3	1	-7	0
COC(=O)C(C)NC(=O)C(Cc1c[nH]c2ccccc12)NC(C)=O (stereo unspecified)	2	0	5	1
CCOc1cccc(/C=C2/NC(=S)NC2=O)c1O	11	-2	51*	0
Cn1cc(-c2cccc3cnc(NC4CCN(C(=O)N5CCCC5)C4)nc23)cn1 (stereo unspecified)	0	-1	39*	0
O=C(Nc1ccc(-c2cn[nH]c2)cc1)[C@@H]1Cc2ccccc2CN1	13	0	-5	0
COc1cc(C2C=C(c3ccc4c(c3)OCO4)Nc3ncnn32)cc(OC)c1OC (stereo unspecified)	1	1	64*	0
C(=N\Nc1ccccn1)/c1sc(N2CCCCC2)nc1-c1cccs1	5	-1	67*	0
Cc1cc(O)ccc1N/C=C/C(=O)c1ccccc1	-5	-3	74*	0
OC1CCN(c2ccc(Nc3nccc(-c4cc(F)cc(N5CCOCC5)c4)n3)cc2)CC1	10	1	48*	0
Cc1ccc(-n2ncc3c(N4CCCCC4)ncnc32)cc1C	10	-4	73*	0
O=C(O)COc1ccc(N2C(=O)C(=O)/C(=C(\O)c3ccccc3)C2c2cccc([N+](=O)[O-])c2)cc1 (stereo unspecified)	3	-1	-13	0
O=c1cc(-c2ccc(O)c(O)c2)oc2cc(O)c(C3OC(CO)C(O)C(O)C3O)c(O)c12 (stereo unspecified)	74*	-1	3	0
CCN(CC)CCCCCCNc1cc(OC)cc2c(C)ccnc12	.	-2	.	.
CC1CCCN(C(=O)c2ccc(S(=O)(=O)c3ccc(F)cc3)c([N+](=O)[O-])c2)C1 (stereo unspecified)	-5	1	-4	0
CCC(=O)Oc1ccc2c(c1)O/C(=C\c1cccc(OC)c1)C2=O	-5	-1	87*	0
COc1ccc(CNC(=O)CSc2nc3cc(OC)c(OC)cc3cc2C#N)cc1	-6	1	-18	0
COc1cccc(-c2cnc3ccc(NC4CCOCC4)nn23)c1	-3	-1	57*	0
COc1ccc(CN2CCN(S(=O)(=O)c3sc4ccc(Cl)cc4c3C)CC2)c(OC)c1OC	10	0	5	0
CCNC(=O)C(=O)N/N=C/c1cc([N+](=O)[O-])ccc1O	74*	1	5	-1
O=C1c2c(O)ccc(O)c2C(=O)c2c(NCCNCCO)ccc(NCCNCCO)c21	52*!	-2	55*	-1
O=c1[nH]cc(F)c(=O)[nH]1	12	3	35*!	0
CSCCCNC(=O)c1ccc(OC2CCN(Cc3ccccn3)CC2)cc1	14	-1	8	0
Fc1cccc(-c2nnc3ccc(SCc4ccccc4)nn23)c1	-4	1	1	0
COc1ccc2nc(N3CCCCC3)sc2c1	13	-4	61*	2
COc1ccccc1/C=C/c1nc2ccccc2c(=O)o1	7	-7	-54	0

Screening data as filed in PubChem.
